# Source: PubChem BioAssay (several laboratories)
# This is a sample that favours compounds with a hit; in the whole collection about 5.4% have one here.
# Calb FLC: affects C. albicans growth with fluconazole | C. albicans CaCi-2 (fluconazole-resistant clinical isolate) + fluconazole, Alamar Blue growth, 48 h | growth inhibition, % (test concentration not listed) | 0.57% of 300,000 active;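 active = growth inhibition above about 58% in most replicates, limit read from the data, passing the limit was not always enough; inconclusive = exactly half the replicates above a set limit; inactive = most replicates below a set limit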;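 also: all wells also contain fluconazole at 8 µg/ml as a sub-toxic cotreatment; 0% = median of DMSO wells and 100% = median of geldanamycin control wells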
# SKKanGAS inh: inhibitors of SKKanGAS S. pyogenes growth in kanamycin (SK-promoter or general growth effect). BacTiter-Glo, 6 h. inhibition, % at 7.5 µM. 1.3% of 300,000 active. AID 1662;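 active = mean replicate score, as percent of positive control median, at least 50; inconclusive = mean below 50 but one replicate at or above 50; inactive = mean and every replicate below 50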;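 also: strain carries kanamycin resistance gene driven by streptokinase promoter and grows in 40 µg/ml kanamycin; loss of luminescence reflects streptokinase promoter inhibition or plain growth inhibition; 0% = median of DMSO wells and 100% = positive control at its reference dose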
# MPTP inh: permeability transition pore inhibition; isolated mouse mitochondria, Ca2+ swelling absorbance, 30 min; inhibition, % at 10 µM; 1.4% of 360,000 active;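 active = inhibition of 50% or more, scaled per plate between neutral and stimulator controls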;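 also: 0% = DMSO wells given calcium and 100% = 1 mM EGTA wells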
# CSC inhib: cancer stem cell inhibition | cancer stem cell-like cells viability, luminescence | inhibition, % at 7.5 µM | 1.1% of 300,000 active | AID 2717; in the data active = inhibition above about 75%; inconclusive = no clear call, values can overlap the other calls; tested in HMLE shEcad cells
# Mdm2-MdmX inh: inhibitors of human Mdm2/MdmX interaction. SaOS-2 split-luciferase Mdm2/MdmX complementation, luminescence. inhibition, % at 8 µM. 3% of 330,000 active;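 active = inhibition of at least 50% at 8 µM in the primary screen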
# Beta cell apopt: blocks beta cell apoptosis. INS-1E cytokine-induced death, ATP luminescence, 48 h; percent of positive-control rescue, neutral wells zero. protection from apoptosis, % (no concentration beside the values). 0.8% of 300,000 active. AID 435005;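 active = Every replicate reaches about 75%, or at least half do and their mean reaches it too, limit read from the data; inconclusive = At least half of replicates reach the limit but their mean does not; inactive = Under half of replicates reach the limit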;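 also: 0% = cytokine-treated negative control wells and 100% = positive control rescue; higher means more ATP so stronger rescue from cytokine killing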
# Mdm2-MdmX conf: confirmation of human Mdm2/MdmX interaction inhibitors | 55% of 10,000 active | Mdm2-MdmX binding, luminescent assay | inhibition, % at 8 µM | shares compounds with Mdm2-MdmX inh; in the data active = inhibition above about 40%
# FLuc counter: full-length luciferase inhibition in Mdm2/MdmX counter-screen | shares compounds with Mdm2-MdmX inh | SaOS-2 full-length luciferase counterscreen, luminescence | inhibition, % at 8 µM | 77% of 6,200 active | AID 504607;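 active = mean inhibition at 8 µM reaching about 37%, which flags the compound as non-specific, limit read from the data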;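 also: p53-null SaOS-2 cells with luciferase driven by a doxycycline-inducible promoter; compound on cells about two nights before reading with doxycycline added after day one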
# Starred values were filed as active, the others as inactive; ? = inconclusive; nt = no result shown.
SMILES,Calb FLC,SKKanGAS inh,MPTP inh,CSC inhib,Mdm2-MdmX inh,Beta cell apopt,Mdm2-MdmX conf,FLuc counter
COc1ccc(C(=O)N/C(=C\c2ccc(-c3cccc([N+](=O)[O-])c3)o2)C(=O)NCCCN2CCOCC2)cc1,nt,nt,0.4,nt,nt,nt,nt,nt
CC(=O)Nc1ccc(S(=O)(=O)/N=C2\C(=O)c3ccccc3C([O-])=C2n2cc[n+](-c3ccccn3)c2)cc1,37.8,2.3,1.6,55.7,55.2*,20.4,33.4,51.7*
CC(C)C[C@H]1CNC(=S)N1C[C@H]1CCCN1C[C@H](CC(C)C)N1C[C@H](Cc2ccc(O)cc2)N(CCc2ccccc2)C1=S,nt,nt,3.7,nt,nt,nt,nt,nt
CC1CCN(C(=O)c2[nH]cnc2C(=O)N[C@@H](C)C(=O)OC(C)(C)C)CC1,-3.7,-3.0,0.1,-4.3,20.8,-15.0,nt,nt
O=C(O)C1CC=CCC1C(=O)NCCc1cccc(Cl)c1 (stereo unspecified),1.0,1.5,-0.7,nt,-15.4,-8.9,nt,nt
O=C(/C=C/c1ccc(Br)cc1)c1ccc(NC2=NCCCS2)cc1,11.2,10.8,18.3,nt,100.7*,36.2,39.5,77.1*
CCCCCOc1ccc(C(=O)C(c2ccccc2)N2CCOCC2)cc1 (stereo unspecified),30.2,5.0,1.0,-7.9,2.2,1.5,nt,nt
COc1ccc(/C=N/NC(=O)c2nc(-c3ccccc3)n(-c3ccccc3)n2)c(O)c1,-0.3,5.3,4.0,nt,63.4*,103.0*,66.3*,41.2*
CC(=O)c1ccc2c(c1)C1C=CCC1C(c1cc3c(cc1Br)OCO3)N2 (stereo unspecified),-4.3,15.0,1.9,52.3,66.6*,11.6,46.8*,57.3*
CNC(=O)N(C1=NCC(C)(C)S1)c1ccc(F)c(Cl)c1,-7.8,-1.4,-0.8,44.7,55.3*,2.8,34.1,82.1*
Cc1nnc(N2CCC(C(=O)N3CCCCCC3)CC2)c2nn(-c3ccc(Cl)cc3)c(C)c12,-0.8,-7.1,-1.6,4.1,59.7*,3.8,33.2,83.0*
CC(C)CNC(=O)c1cnn2c(C(F)(F)F)cc(C(F)(F)F)nc12,-1.1,3.5,1.5,4.0,18.6,-6.6,nt,nt
O=C(Nc1cccc2[nH]ncc12)c1ccc(F)cc1,-3.8,3.0,0.9,-13.6,60.3*,-14.6,73.5*,25.0
Cc1oc2c(Cl)c(Cl)c(O)c(CN(C)C)c2c1C(=O)c1ccc(Cl)cc1,8.7,38.9,2.2,-19.0,59.5*,-7.2,66.2*,26.8
Cc1csc(SCc2c(C(=O)O)oc3ccccc23)n1,-0.3,-0.7,0.9,11.0,10.2,-4.3,nt,nt
Cc1c(Cl)cccc1NC(=S)N1CCCN(Cc2ccc(F)cc2)C1,-1.6,3.2,48.2,3.0,11.8,-7.1,nt,nt
CCOC(=O)C1=C(C)NC(C)=C(C(=O)OCC)C1/C=C/c1ccccc1OC,-9.6,2.8,3.0,12.9,47.6,-11.0,nt,nt
Cn1cccc1C(=O)OCC(=O)NCCc1ccc(S(N)(=O)=O)cc1,nt,nt,-2.4,-9.7,14.3,-7.0,nt,nt
CCOC(=O)CSc1nc2sc(C)c(C)c2c(=O)[nH]1,-1.6,3.5,-0.7,nt,20.2,1.0,nt,nt
CCc1ccccc1N(CC)C(=O)C1CCN(c2ncnc3c2nc2n3CCCCC2)CC1,-0.7,2.0,-2.2,-13.9,64.4*,12.4,7.0,nt
CCC(C(=O)NC1CCN(C)CC1)c1ccccc1 (stereo unspecified),-1.7,-7.7,-0.4,-12.7,13.1,-3.7,nt,nt
CC(=O)NC1C(=O)N(Cc2ccccc2)c2ccc(Br)cc21 (stereo unspecified),-11.6,7.2,-0.5,4.5,75.0*,-1.2,42.0*,48.9*
COc1cccc(-c2nnc(NC(=O)c3ccc(Cl)s3)o2)c1,35.4,96.2*,-23.1,51.4,60.9*,nt,17.3,nt
O=C(N/N=C/c1ccc(O)cc1)c1[nH]c2ccc(Br)cc2c1-c1ccccc1,13.6,?,2.5,50.6,66.8*,10.4,56.4*,91.7*
Cc1ccccc1Nc1nc(N)nc(COC(=O)C(NC(=O)c2ccco2)C(C)C)n1 (stereo unspecified),28.7,-10.5,0.0,1.5,33.6,4.5,nt,nt
SMILES,Calb FLC,SKKanGAS inh,MPTP inh,CSC inhib,Mdm2-MdmX inh,Beta cell apopt,Mdm2-MdmX conf,FLuc counter
N#CC1=C(N)Oc2cc(N)ccc2C1c1cc(Br)cs1 (stereo unspecified),4.3,3.0,0.8,60.4,58.4*,19.2,28.9,nt
CCn1c(=O)c(C(=O)Nc2ncccc2O)c(O)c2ccccc21,31.9,5.8,4.0,1.0,1.6,-1.1,nt,nt
CN1CCN(CCNC(=O)c2ccc3nc(-c4ccc(F)cc4)c(-c4ccc(F)cc4)nc3c2)CC1,-9.6,9.5,1.6,-0.9,54.4*,2.3,28.9,nt
C=CCOc1ccc(C2/C(=C(\O)c3ccc(F)cc3)C(=O)C(=O)N2CCCN(C)C)cc1 (stereo unspecified),18.7,0.7,0.5,8.5,-14.9,-6.3,nt,nt
CC(=O)c1sc(NC(=O)c2ccccc2F)nc1-c1ccccc1,40.8,20.2,-0.4,13.6,-110.8,2.0,nt,nt
CN1C(=O)C(O)(C2COC(C)(C)CC2=O)c2cc(Br)ccc21 (stereo unspecified),-0.9,-1.9,0.9,33.6,52.9*,-5.3,28.6,nt
CC1=CC(C)(C)Nc2ccc(OC(=O)CCN3C(=O)c4ccccc4C3=O)cc21,42.9,-4.3,0.5,7.7,100.7*,-3.5,34.8,nt
CCN(CC)CCNC(=O)c1ccc(NC(=O)COc2ccccc2F)cc1,-1.0,8.8,2.5,-4.5,-4.1,-3.0,nt,nt
CCCn1c(N2CCN(CC(=O)c3c(C)n(C)c4ccc(OC)cc34)CC2)nc2c1c(=O)[nH]c(=O)n2C,-1.5,19.1,-0.4,nt,54.8*,nt,22.1,nt
CCCn1c2ccccc2c2cnn(CC(=O)N3CCOCC3)c(=O)c21,0.5,13.9,-1.4,-2.0,15.1,-0.2,nt,nt
Oc1cc(Nc2ccccc2)cc2cccnc12,nt,nt,-0.2,nt,66.8*,36.2,30.6,nt
COc1ccc2[nH]c3c(c2c1)CCNC3C1CC=C(C)CC1 (stereo unspecified),-3.3,-2.9,-0.2,-3.6,66.6*,20.5,60.7*,57.4*
COc1cc(NC2=CC(=O)CC(C)(C)C2)cc(OC)c1OC,-11.8,nt,-0.3,nt,16.5,-1.0,nt,nt
Cc1ccccc1OCC(=O)Nc1ccccc1NC(=O)c1ccco1,-1.0,-3.9,1.0,-11.6,5.2,nt,nt,nt
CCONc1ncnc2nonc12,?,-4.8,-1.2,0.5,-26.3,-8.3,nt,nt
O=C(CCl)N1CCN(S(=O)(=O)Cc2ccccc2)CC1,nt,nt,-1.5,nt,70.7*,-9.2,25.2,nt
COc1ccc(-c2noc(CN(Cc3nccn3C)C(C)C)n2)cc1,-2.4,-13.9,2.5,-10.4,7.9,-0.7,nt,nt
COc1cccc(NC(=O)C2CC(=O)N/C(=N/NC(=O)c3ccc(C)cc3)S2)c1 (stereo unspecified),5.1,-0.2,0.5,4.2,12.8,-4.3,nt,nt
Cc1nnc(SCc2ccc(F)cc2Cl)s1,27.4,-6.1,-0.4,-4.1,-35.8,-8.7,nt,nt
CCOc1ccccc1-n1c(SCC(=O)Nc2ccc(CC)cc2)nc2n[nH]c(C)c2c1=N,-1.7,21.4,nt,0.3,93.0*,13.1,10.8,nt
